Laboratory results reported in publication PMC7862700, “An all-to-all approach to the identification of sequence-specific readers for epigenetic DNA modifications on cytosine”.

Assays:
Assay in all cases: DAPPL (digital affinity profiling via proximity ligation, sequencing); 10 mM Tris-HCl pH 7.5, 50 mM NaCl, 1 mM DTT, 4% glycerol, room temperature, 30 min; GST-TFs on glutathione beads, 16-mer random dsDNA library, 0.1% formaldehyde crosslink after washing; high values mean tight binding
[1] = molecular target: T1, FEV (Homo sapiens, UniProt Q99581 1-238); conditions: protein: recombinant; tags: N-terminal GST; dsDNA, one strand shown
T1 sequence: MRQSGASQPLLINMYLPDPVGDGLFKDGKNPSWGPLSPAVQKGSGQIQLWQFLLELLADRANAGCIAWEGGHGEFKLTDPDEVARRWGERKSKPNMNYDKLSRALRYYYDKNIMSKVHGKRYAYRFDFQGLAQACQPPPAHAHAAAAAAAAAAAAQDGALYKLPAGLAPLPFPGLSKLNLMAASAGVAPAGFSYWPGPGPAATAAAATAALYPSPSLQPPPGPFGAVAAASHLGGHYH
Procedure, shortened: (§1)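 Each value of binding signal is a hexamer's read frequency for a factor divided by the same hexamer's frequency in the tag-only sample. Barcoded, bead-captured GST fusions of human transcription factors made in yeast were pooled with that sample and incubated with 200 nmole of a random double-stranded 16-mer DNA library in Tris/NaCl/DTT/glycerol buffer at room temperature for 30 min. Washing, 0.1% formaldehyde crosslinking, proximity ligation, PCR and Illumina NextSeq500 sequencing followed.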

[2] = molecular target: ETV5 (Homo sapiens, UniProt P41161 1-510); conditions: protein: recombinant; tags: N-terminal GST; dsDNA, one strand shown
Procedure, shortened: as §1

[3] = molecular target: HSF1 (Homo sapiens, UniProt Q00613 1-529); conditions: protein: recombinant; tags: N-terminal GST; chain copies: 3; dsDNA, one strand shown
Procedure, shortened: as §1

[4] = molecular target: T2, SPIC (Homo sapiens, UniProt Q8N5J4 1-248); conditions: protein: recombinant; tags: N-terminal GST; dsDNA, one strand shown
T2 sequence: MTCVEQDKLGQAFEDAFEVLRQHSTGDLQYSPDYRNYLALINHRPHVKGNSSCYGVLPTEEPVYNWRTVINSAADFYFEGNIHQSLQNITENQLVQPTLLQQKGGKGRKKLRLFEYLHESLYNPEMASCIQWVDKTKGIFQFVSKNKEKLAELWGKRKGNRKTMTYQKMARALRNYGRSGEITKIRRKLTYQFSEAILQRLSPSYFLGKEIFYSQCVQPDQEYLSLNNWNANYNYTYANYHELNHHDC
Procedure, shortened: as §1

[5] = molecular target: ELF4 (Homo sapiens, UniProt Q99607 1-663); conditions: protein: recombinant; tags: N-terminal GST; dsDNA, one strand shown
Procedure, shortened: as §1

[6] = molecular target: T3, ELK4 (Homo sapiens, UniProt P28324-2 1-405); conditions: protein: recombinant; tags: N-terminal GST; dsDNA, one strand shown
T3 sequence: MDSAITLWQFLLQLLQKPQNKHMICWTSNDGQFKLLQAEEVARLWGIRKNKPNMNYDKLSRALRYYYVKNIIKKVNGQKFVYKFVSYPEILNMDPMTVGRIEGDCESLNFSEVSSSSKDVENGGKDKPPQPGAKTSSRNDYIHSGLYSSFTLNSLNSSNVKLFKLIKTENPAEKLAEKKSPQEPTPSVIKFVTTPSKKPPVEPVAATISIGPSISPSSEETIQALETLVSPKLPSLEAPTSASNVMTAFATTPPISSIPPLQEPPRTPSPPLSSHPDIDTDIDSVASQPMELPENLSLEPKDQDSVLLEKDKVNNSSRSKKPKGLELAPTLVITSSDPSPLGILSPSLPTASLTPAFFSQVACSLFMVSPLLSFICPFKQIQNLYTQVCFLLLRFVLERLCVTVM
Procedure, shortened: as §1

[7] = molecular target: T4, ETV2 (Homo sapiens, UniProt O00321 1-342); conditions: protein: recombinant; tags: N-terminal GST; dsDNA, one strand shown
T4 sequence: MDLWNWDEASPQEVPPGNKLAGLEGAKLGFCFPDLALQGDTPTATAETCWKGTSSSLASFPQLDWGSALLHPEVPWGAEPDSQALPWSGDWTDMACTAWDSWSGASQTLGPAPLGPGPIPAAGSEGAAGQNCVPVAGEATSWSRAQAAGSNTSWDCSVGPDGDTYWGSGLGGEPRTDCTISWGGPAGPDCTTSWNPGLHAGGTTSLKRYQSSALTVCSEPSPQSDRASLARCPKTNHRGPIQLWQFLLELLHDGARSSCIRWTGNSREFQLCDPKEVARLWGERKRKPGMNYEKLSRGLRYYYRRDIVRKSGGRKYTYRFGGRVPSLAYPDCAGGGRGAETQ
Procedure, shortened: as §1

[8] = molecular target: T5, ELF3 (Homo sapiens, UniProt P78545 1-371); conditions: protein: recombinant; tags: N-terminal GST; dsDNA, one strand shown
T5 sequence: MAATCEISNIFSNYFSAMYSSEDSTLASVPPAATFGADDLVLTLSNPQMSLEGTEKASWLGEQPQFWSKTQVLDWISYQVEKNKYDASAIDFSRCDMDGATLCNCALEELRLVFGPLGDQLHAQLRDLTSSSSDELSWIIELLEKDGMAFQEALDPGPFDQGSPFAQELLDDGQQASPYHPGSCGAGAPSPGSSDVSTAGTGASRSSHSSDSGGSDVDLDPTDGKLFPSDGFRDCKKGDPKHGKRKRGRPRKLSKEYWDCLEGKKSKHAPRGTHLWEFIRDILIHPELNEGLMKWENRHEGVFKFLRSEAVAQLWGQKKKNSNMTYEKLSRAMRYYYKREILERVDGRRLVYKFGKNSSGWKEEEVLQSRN
Procedure, shortened: as §1

[9] = molecular target: CRX (Homo sapiens, UniProt O43186 1-299); conditions: protein: recombinant; tags: N-terminal GST; dsDNA, one strand shown
Procedure, shortened: as §1

[10] = molecular target: ETV1 (Homo sapiens, UniProt P50549 1-477); conditions: protein: recombinant; tags: N-terminal GST; dsDNA, one strand shown
Procedure, shortened: as §1

[11] = molecular target: T6, ERF (Homo sapiens, UniProt P50548 1-548); conditions: protein: recombinant; tags: N-terminal GST; dsDNA, one strand shown
T6 sequence: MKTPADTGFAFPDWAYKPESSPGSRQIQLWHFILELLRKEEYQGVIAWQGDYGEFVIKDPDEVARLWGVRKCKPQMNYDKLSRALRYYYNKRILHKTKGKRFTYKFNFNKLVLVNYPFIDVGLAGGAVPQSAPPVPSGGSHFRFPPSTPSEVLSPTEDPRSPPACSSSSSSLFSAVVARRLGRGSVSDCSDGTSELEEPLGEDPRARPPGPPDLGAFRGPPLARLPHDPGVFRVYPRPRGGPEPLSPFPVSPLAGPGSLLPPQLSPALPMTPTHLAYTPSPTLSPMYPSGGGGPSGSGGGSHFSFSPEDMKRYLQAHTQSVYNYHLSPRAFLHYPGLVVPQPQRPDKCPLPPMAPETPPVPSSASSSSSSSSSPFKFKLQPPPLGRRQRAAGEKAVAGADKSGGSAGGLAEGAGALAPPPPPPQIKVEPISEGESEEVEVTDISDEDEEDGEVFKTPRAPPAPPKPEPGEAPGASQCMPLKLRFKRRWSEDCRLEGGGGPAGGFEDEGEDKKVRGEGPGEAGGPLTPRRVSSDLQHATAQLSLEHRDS
Procedure, shortened: as §1

[12] = molecular target: T7, ETV3L (Homo sapiens, UniProt Q6ZN32 1-361); conditions: protein: recombinant; tags: N-terminal GST; dsDNA, one strand shown
T7 sequence: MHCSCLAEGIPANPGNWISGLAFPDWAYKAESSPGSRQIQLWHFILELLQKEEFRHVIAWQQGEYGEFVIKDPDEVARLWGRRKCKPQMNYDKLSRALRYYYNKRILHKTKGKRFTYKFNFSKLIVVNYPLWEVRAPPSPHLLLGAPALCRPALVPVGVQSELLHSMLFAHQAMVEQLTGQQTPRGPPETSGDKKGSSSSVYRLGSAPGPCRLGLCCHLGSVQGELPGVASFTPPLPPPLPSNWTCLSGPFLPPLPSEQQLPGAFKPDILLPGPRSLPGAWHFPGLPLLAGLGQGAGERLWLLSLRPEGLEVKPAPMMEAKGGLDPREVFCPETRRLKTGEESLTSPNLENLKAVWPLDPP
Procedure, shortened: as §1

[13] = molecular target: T8, ETS2 (Homo sapiens, UniProt P15036 1-469); conditions: protein: recombinant; tags: N-terminal GST; dsDNA, one strand shown
T8 sequence: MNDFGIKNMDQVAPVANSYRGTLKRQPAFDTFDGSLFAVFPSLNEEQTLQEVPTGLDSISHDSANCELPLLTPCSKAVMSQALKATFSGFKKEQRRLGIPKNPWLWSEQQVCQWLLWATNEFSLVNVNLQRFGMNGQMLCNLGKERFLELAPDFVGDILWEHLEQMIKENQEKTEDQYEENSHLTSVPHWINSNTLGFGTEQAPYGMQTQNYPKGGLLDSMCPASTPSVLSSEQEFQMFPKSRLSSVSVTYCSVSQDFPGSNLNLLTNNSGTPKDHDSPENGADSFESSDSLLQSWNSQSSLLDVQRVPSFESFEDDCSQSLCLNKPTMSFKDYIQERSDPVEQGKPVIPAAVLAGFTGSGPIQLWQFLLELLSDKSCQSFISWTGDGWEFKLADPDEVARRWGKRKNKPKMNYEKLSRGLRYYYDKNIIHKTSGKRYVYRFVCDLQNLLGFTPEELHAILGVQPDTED
Procedure, shortened: as §1

[14] = molecular target: T9, SPDEF (Homo sapiens, UniProt O95238 1-335); conditions: protein: recombinant; tags: N-terminal GST; dsDNA, one strand shown
T9 sequence: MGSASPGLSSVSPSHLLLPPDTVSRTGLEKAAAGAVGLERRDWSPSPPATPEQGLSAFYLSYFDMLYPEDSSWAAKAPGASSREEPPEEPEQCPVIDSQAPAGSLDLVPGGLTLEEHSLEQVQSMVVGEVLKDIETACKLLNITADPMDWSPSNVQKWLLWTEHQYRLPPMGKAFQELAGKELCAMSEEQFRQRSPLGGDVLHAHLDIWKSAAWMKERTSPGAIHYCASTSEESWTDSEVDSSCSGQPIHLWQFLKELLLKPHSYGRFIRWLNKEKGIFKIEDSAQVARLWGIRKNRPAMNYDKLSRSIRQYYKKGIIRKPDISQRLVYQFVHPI
Procedure, shortened: as §1

[15] = molecular target: T10, ETV7 (Homo sapiens, UniProt Q9Y603 1-341); conditions: protein: recombinant; tags: N-terminal GST; dsDNA, one strand shown
T10 sequence: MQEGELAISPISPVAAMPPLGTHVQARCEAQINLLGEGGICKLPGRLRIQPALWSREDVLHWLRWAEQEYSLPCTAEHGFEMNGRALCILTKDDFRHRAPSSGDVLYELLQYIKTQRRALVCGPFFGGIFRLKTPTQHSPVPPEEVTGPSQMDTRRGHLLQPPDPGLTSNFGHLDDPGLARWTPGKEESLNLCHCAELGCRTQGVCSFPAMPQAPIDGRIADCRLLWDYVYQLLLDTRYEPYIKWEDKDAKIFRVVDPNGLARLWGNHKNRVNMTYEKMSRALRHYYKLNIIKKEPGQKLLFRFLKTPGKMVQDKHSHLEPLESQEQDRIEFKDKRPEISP
Procedure, shortened: as §1

[16] = molecular target: T11, ELF5 (Homo sapiens, UniProt Q9UKW6-2 1-255); conditions: protein: recombinant; tags: N-terminal GST; dsDNA, one strand shown
T11 sequence: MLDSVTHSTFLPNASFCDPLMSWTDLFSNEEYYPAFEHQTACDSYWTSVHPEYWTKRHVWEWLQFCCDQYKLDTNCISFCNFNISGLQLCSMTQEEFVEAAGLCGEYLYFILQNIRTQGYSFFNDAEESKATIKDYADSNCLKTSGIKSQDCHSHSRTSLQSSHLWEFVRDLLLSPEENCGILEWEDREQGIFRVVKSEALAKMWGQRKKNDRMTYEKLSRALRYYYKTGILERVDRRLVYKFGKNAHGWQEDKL
Procedure, shortened: as §1

[17] = molecular target: T12, ETV3 (Homo sapiens, UniProt P41162-2 1-143); conditions: protein: recombinant; tags: N-terminal GST; dsDNA, one strand shown
T12 sequence: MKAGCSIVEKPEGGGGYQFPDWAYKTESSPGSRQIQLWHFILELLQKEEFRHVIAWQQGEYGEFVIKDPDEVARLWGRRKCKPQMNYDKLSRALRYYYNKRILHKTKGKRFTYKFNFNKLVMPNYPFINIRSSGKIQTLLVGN
Procedure, shortened: as §1

[18] = molecular target: ETV6 (Homo sapiens, UniProt P41212 1-452); conditions: protein: recombinant; tags: N-terminal GST; dsDNA, one strand shown
Procedure, shortened: as §1

CRX, sequence (O43186 whole entry): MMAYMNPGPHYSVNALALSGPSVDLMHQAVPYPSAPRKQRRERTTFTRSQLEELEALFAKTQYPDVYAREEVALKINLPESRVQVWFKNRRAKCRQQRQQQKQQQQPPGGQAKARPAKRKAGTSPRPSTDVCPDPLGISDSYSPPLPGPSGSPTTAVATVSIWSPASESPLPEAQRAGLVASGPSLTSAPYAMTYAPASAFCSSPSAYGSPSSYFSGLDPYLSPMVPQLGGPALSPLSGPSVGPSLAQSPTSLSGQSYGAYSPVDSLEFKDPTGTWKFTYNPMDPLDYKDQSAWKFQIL
ETV6, sequence (P41212 whole entry): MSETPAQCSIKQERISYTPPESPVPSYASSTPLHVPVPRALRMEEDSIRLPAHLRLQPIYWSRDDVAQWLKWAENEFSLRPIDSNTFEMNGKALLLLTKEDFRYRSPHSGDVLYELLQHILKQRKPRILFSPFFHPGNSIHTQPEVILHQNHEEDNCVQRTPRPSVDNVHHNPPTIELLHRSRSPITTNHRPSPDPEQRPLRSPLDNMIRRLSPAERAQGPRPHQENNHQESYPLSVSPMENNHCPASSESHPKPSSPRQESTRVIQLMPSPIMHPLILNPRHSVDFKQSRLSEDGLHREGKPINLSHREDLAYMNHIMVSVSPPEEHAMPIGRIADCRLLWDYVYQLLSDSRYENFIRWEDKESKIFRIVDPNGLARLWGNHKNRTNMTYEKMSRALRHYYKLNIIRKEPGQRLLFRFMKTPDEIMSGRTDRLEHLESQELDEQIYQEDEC
ETV5, sequence (P41161 whole entry): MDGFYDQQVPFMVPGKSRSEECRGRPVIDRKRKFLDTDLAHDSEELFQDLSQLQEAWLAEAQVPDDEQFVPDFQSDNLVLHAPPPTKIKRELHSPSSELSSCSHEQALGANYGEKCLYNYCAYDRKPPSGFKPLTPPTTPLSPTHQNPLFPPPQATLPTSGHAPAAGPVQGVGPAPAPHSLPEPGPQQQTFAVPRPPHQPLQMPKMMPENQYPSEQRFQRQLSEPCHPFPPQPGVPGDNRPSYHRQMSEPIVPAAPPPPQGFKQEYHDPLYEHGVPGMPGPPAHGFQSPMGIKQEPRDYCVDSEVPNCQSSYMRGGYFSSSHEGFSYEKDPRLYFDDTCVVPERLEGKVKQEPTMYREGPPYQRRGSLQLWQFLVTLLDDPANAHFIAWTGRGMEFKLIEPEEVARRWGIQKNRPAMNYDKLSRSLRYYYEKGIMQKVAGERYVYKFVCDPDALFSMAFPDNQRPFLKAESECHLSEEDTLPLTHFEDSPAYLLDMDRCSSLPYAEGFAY
ETV1, sequence (P50549 whole entry): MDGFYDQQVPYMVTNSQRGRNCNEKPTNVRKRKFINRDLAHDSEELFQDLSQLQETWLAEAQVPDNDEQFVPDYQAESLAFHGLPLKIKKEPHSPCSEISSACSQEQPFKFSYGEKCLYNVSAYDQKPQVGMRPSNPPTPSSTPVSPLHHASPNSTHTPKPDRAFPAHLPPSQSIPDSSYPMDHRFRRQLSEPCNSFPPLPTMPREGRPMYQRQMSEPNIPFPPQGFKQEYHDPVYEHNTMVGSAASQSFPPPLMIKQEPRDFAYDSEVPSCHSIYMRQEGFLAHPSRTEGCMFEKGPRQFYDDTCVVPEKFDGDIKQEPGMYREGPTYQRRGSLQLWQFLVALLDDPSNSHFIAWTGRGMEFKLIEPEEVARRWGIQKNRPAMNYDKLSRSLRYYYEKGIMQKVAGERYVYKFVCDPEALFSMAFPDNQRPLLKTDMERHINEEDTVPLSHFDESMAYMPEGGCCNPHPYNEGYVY
ELF4, sequence (Q99607 whole entry): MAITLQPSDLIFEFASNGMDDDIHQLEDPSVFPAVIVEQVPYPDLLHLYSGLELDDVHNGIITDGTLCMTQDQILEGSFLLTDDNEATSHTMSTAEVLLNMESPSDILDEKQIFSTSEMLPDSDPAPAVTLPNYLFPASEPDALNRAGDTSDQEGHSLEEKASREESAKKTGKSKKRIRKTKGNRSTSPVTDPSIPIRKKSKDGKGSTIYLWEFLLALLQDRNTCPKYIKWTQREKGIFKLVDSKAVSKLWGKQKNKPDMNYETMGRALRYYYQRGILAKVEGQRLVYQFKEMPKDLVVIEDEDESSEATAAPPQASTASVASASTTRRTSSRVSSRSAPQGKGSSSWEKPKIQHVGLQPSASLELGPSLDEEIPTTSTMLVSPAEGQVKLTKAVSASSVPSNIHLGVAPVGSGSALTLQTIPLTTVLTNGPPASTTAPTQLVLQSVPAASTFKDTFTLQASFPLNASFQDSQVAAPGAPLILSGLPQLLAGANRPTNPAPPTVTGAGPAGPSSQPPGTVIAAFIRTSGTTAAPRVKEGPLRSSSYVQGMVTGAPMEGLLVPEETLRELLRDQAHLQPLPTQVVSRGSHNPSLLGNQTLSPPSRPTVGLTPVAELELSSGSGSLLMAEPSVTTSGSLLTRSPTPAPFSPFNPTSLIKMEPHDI
HSF1, sequence (Q00613 whole entry): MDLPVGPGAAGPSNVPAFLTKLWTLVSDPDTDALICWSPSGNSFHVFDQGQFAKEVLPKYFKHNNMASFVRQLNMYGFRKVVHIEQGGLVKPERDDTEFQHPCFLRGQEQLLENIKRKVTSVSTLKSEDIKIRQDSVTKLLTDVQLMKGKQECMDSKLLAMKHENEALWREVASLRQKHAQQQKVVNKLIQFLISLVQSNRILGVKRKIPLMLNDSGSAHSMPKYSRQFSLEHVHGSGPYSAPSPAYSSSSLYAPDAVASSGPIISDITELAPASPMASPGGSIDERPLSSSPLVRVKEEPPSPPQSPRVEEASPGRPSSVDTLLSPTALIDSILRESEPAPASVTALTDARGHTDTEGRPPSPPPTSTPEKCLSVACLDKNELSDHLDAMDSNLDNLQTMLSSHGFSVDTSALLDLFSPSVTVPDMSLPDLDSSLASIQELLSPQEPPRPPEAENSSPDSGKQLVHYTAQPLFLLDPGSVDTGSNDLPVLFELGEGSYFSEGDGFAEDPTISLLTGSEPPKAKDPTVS

Sequence	binding signal [1]	binding signal [2]	binding signal [3]	binding signal [4]	binding signal [5]	binding signal [6]	binding signal [7]	binding signal [8]	binding signal [9]	binding signal [10]	binding signal [11]	binding signal [12]	binding signal [13]	binding signal [14]	binding signal [15]	binding signal [16]	binding signal [17]	binding signal [18]
AACTAG	1.14 fold enrichment (6-mer frequency, TF over GST control)	1.15 fold enrichment (6-mer frequency, TF over GST control)	1.37 fold enrichment (6-mer frequency, TF over GST control)	1.2 fold enrichment (6-mer frequency, TF over GST control)	1.19 fold enrichment (6-mer frequency, TF over GST control)	1.02 fold enrichment (6-mer frequency, TF over GST control)	1.35 fold enrichment (6-mer frequency, TF over GST control)	1.1 fold enrichment (6-mer frequency, TF over GST control)	1.11 fold enrichment (6-mer frequency, TF over GST control)	1.15 fold enrichment (6-mer frequency, TF over GST control)	1.16 fold enrichment (6-mer frequency, TF over GST control)	1.09 fold enrichment (6-mer frequency, TF over GST control)	1.11 fold enrichment (6-mer frequency, TF over GST control)	1.08 fold enrichment (6-mer frequency, TF over GST control)	1.1 fold enrichment (6-mer frequency, TF over GST control)	1.13 fold enrichment (6-mer frequency, TF over GST control)	1.14 fold enrichment (6-mer frequency, TF over GST control)	1.15 fold enrichment (6-mer frequency, TF over GST control)
CTTAGA	1.15 fold enrichment (6-mer frequency, TF over GST control)	1.06 fold enrichment (6-mer frequency, TF over GST control)	1.53 fold enrichment (6-mer frequency, TF over GST control)	1.27 fold enrichment (6-mer frequency, TF over GST control)	1.09 fold enrichment (6-mer frequency, TF over GST control)	1.24 fold enrichment (6-mer frequency, TF over GST control)	1.15 fold enrichment (6-mer frequency, TF over GST control)	1.07 fold enrichment (6-mer frequency, TF over GST control)	1.69 fold enrichment (6-mer frequency, TF over GST control)	1.14 fold enrichment (6-mer frequency, TF over GST control)	1.18 fold enrichment (6-mer frequency, TF over GST control)	1.17 fold enrichment (6-mer frequency, TF over GST control)	1.06 fold enrichment (6-mer frequency, TF over GST control)	1.16 fold enrichment (6-mer frequency, TF over GST control)	1.07 fold enrichment (6-mer frequency, TF over GST control)	1.04 fold enrichment (6-mer frequency, TF over GST control)	1.07 fold enrichment (6-mer frequency, TF over GST control)	1.11 fold enrichment (6-mer frequency, TF over GST control)
